Source: PubChem BioAssay AID1745857 (National Center for Advancing Translational Sciences (NCATS), 2022)
About 370 (0.31%) of roughly 120,000 compounds were called active. Not shown: some 4% with an inconclusive outcome. Calls follow the shape of the full dose curve. For the sample, actives were picked, then their nearest neighbours and some compounds at random.

Assay: Primary qHTS Assay for Foot and Mouth Disease Virus Antivirals against NCGC Sytravon and CBC Compound Libraries: Renilla Luciferase Signal; also: nearly all actives have a fitted effect of over 55% in size
Conditions: FMDV replicon cells; series mostly up to 57.5 µM; activity change, negative = inhibition: at the top concentration
% is scaled to controls: 0 for no effect and ±100 for the full control effect; potency is read from the fitted curve at half-maximal effect.

Compound	activity change, negative = inhibition	Potency
O=C(Cc1cnc(-c2ccccc2F)s1)Nc1nccs1	-1.54% (inactive)	
COc1ccc(-c2c(C)c3ccc(OS(C)(=O)=O)cc3oc2=O)cc1		15.8 µM (active)
CCOC(=O)c1cnc(Nc2ccccc2)c2ccccc12	5.33% (inactive)	
Cc1ccc(NS(=O)(=O)c2c(C)[nH]c(C)c2C(=O)N2CCCCC2)c(C)c1	0% (inactive)	
O=C(NCCOc1ccccc1F)c1n[nH]c(=O)c2ccccc12	5.56% (inactive)	
CCN(CC)CCCNC(=O)C(=O)Nc1cccc2[nH]ccc12	-2.93% (inactive)	
COc1ccc(S(=O)(=O)N2CCC(C(=O)NCc3cccnc3)CC2)cc1	13% (inactive)	
COC(=O)Cc1csc(NC(=O)Cc2c(C)c3ccc(OC)cc3oc2=O)n1	22.2% (inactive)	
Cc1ccc(CC(=O)NCc2ccc(COC(C)C)cc2)cc1	8.49% (inactive)	
CCC(C)NC(=O)CSc1ncc(-c2cccc(Br)c2)o1 (stereo not given)	-19.2% (inactive)	
CCc1nnsc1C(=O)NC(C)c1cccc(OC(C)C)c1 (stereo not given)	0.925% (inactive)	
Cc1c(-c2ccccc2)oc2c(C(=O)OCC(=O)C(C)(C)C)cccc2c1=O	24.8% (inactive)	
O=C(NC1CCCCC1)c1ccc2c(c1)N(Cc1ccc(Cl)cc1)C(=O)c1ccccc1S2=O (stereo not given)	17.7% (inactive)	
CCN1C(=O)c2ccccc2S(=O)c2ccc(C(=O)NCc3ccc(F)cc3)cc21 (stereo not given)	-7.42% (inactive)	
C=C(C)CN1CCN(c2oc(C3CC3)nc2C#N)CC1	0.962% (inactive)	
O=C(COc1ccccc1)NCc1ccc2c(c1)CCN2C(=O)c1ccc(F)cc1	6.8% (inactive)	
Cc1cnc(NC(=O)CNC(=O)c2ccoc2)s1	0.571% (inactive)	
CN1CC[C@H](c2c(O)cc(O)c3c(=O)cc(-c4ccccc4Cl)oc23)[C@H](O)C1		1 µM (active)
COC(=O)c1ccc(Cl)cc1NC(=O)Cn1c(=O)n(Cc2ccc(F)cc2)c(=O)c2ccccc21	-6.04% (inactive)	
NS(=O)(=O)c1ccc(NC(=O)COc2ncnc3ccc(Br)cc23)cc1	-11% (inactive)	
N#Cc1cn(C2CC2)c(=O)n(Cc2coc(-c3cccc(Cl)c3)n2)c1=O	-10.6% (inactive)	
O=C(O)c1ccc2c(c1)N(Cc1ccc(F)cc1)C(=O)c1ccccc1S2=O (stereo not given)		8.91 µM (active)
C[C@@H](C(=O)N1CCN(c2ccccc2)CC1)n1cnc2ccccc2c1=O	3.94% (inactive)	
COC(=O)COc1ccc2c(C)c(CC(=O)OC)c(=O)oc2c1C	-19.7% (inactive)	
COc1cccc(CNC(=O)C2CCC(CNS(=O)(=O)c3cccs3)CC2)c1 (stereo not given)	8.54% (inactive)	
Cc1sc2nc(CN3CCOCC3)nc(N(C)CC(=O)Nc3ccc(F)cc3)c2c1C	-4.28% (inactive)	
Cc1ccc(-c2noc(Cn3cnc(C#N)n3)n2)cc1F	-14.4% (inactive)	
CN(C(N)=NC(=O)/C=C/c1ccccc1)C(C#Cc1ccccc1)Cc1ccccc1 (stereo not given)	38% (inactive)	
Cc1nc2cc(NC(C(=O)Nc3ccc(F)cc3)c3ccccc3)ccc2o1 (stereo not given)	99.2% (inactive)	
COCCCn1c(C)cc(C(=O)CSc2ncnc3ccccc23)c1C		1.41 µM (active)
